Assay [1] in a line: rapamycin-like changes in RPL19A-GFP expression – cell-based, S. cerevisiae, multiplex flow cytometry, primary screen (AID 1862; in the data active = percent of DMSO control GFP below about 86%;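 also: lower values mimic rapamycin by blocking the RPL19A rise seen in DMSO cells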). The note with it: S. cerevisiae RPL19A-GFP strain, flow cytometry fluorescence, 3 h; at 10 µM; stronger effect = lower value.
Assay [2] in a line: TOR pathway GLN3 branch reporter MEP2-GFP changes – S. cerevisiae, multiplex flow cytometry, primary screen (AID 1867;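 active = GFP response, as percent of the DMSO control, above the screen-wide mean plus 3 SD, about 139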;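 also: median GFP channel fluorescence of barcode-gated MEP2-GFP cells measured by flow cytometry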). The note with it: S. cerevisiae MEP2-GFP strain, 3 h, at 10 µM, stronger effect = higher value, 100% means same as DMSO wells. Background: Flow cytometry measures light scatter and fluorescence of single cells or particles in a stream.
A short description of assay [3]: TOR pathway RTG branch CIT2 reporter changes – S. cerevisiae, GFP fusion, multiplex flow cytometry, primary screen (AID 1870;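 active = percent response above a set limit, the screen-wide mean plus 3 SD, cut at about 130% in these data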;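 also: barcoded CIT2-GFP strain pooled with four other GFP strains with rapamycin as positive control; median GFP fluorescence per well over plate mean of DMSO wells so 100% = DMSO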). The note with it: S. cerevisiae CIT2-GFP expression, 3 h, at 10 µM, stronger effect = higher value.
Assay [4] can be described thus: TOR pathway LAP4-GFP level changes – S. cerevisiae, multiplex flow cytometry, primary screen (AID 1873;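 active = GFP signal, as percent of the solvent control, above the screen mean plus 3 SD, about 149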). The note with it: S. cerevisiae LAP4-GFP expression, 3 h, at 10 µM, stronger effect = higher value.
A short description of assay [5]: yeast AGP1-GFP level changes, GLN3 branch – cell-based, multiplex flow cytometry, S. cerevisiae, primary screen (AID 1887;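 active = GFP signal above the screen-wide mean plus 3 SD, that is over about 124.5% of the solvent control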;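 also: AGP1-GFP fusion strain of S. cerevisiae within a five-strain barcoded multiplex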). The note with it: 3 h, at 10 µM, stronger effect = higher value.
Assay [6] is described as follows: reduced mouse 2C T cell binding to pMHC/ICAM-1 vesicles – MLPCN validation set, flow cytometry, LFA-1/ICAM-1 modulator project, pilot screen (AID 2523;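 active = response below a set limit, under 55% cells CD8-positive and vesicle-bound, and CD8 cells' 90th-percentile brightness under 279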;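 as to vesicle binding response: mean PE anti-B7-1 fluorescence of CD8+ cells relative to row control; 100% = QL9-loaded vesicles with DMSO vehicle in the same plate row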). The conditions noted are these: 2C mouse CD8+ T cells, at 7 µM, stronger effect = lower value; double positive events: measured here: CD8+/vesicle+ event percentage.
Assay [7] deals with Integrin beta-1 (Homo sapiens) + Integrin alpha-4 (Homo sapiens) (UniProt P13612+P05556). The assay is described as follows: alpha4beta1 integrin LIBS antibody binding reduction – U937 cells, HUTS-21 mAb, flow cytometry, validation set, VLA-4 allosteric modulator project, pilot screen (AID 2674;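 active = inhibition above 50%, about 3 SD of the validation set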;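 also: antibody binding induced by the VLA-4 ligand LDV present at three times its Kd; 0% = LDV ligand with antibody and no compound and 100% = antibody without LDV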). The note with it: HUTS-21 LIBS mAb binding, at 6.7 µM, stronger effect = higher value, binding induced by LDV ligand.
Integrin beta-1 (Homo sapiens) + Integrin alpha-4 (Homo sapiens), sequence (P05556 whole entry, looked up): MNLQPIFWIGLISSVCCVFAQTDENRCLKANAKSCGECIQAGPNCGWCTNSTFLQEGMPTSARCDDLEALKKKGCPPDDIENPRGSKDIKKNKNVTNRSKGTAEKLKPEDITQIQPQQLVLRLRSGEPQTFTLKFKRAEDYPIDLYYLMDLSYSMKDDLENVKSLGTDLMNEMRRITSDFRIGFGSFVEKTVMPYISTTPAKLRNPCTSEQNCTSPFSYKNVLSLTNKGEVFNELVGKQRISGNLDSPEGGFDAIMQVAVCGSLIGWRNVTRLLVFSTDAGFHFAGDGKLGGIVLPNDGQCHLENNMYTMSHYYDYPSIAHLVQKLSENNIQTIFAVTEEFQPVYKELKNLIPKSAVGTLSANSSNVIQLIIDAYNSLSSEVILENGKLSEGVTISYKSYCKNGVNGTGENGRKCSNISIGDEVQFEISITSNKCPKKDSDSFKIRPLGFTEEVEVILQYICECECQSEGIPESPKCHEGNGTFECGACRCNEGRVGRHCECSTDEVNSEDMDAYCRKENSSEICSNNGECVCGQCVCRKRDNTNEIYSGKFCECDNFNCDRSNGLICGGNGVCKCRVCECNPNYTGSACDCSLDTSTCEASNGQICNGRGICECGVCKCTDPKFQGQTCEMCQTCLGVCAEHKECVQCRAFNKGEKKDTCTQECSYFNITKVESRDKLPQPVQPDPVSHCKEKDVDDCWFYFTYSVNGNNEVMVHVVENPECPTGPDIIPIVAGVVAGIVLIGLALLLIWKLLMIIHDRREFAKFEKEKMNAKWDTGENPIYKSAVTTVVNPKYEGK
Integrin beta-1 (Homo sapiens) + Integrin alpha-4 (Homo sapiens), sequence (P13612 whole entry, looked up): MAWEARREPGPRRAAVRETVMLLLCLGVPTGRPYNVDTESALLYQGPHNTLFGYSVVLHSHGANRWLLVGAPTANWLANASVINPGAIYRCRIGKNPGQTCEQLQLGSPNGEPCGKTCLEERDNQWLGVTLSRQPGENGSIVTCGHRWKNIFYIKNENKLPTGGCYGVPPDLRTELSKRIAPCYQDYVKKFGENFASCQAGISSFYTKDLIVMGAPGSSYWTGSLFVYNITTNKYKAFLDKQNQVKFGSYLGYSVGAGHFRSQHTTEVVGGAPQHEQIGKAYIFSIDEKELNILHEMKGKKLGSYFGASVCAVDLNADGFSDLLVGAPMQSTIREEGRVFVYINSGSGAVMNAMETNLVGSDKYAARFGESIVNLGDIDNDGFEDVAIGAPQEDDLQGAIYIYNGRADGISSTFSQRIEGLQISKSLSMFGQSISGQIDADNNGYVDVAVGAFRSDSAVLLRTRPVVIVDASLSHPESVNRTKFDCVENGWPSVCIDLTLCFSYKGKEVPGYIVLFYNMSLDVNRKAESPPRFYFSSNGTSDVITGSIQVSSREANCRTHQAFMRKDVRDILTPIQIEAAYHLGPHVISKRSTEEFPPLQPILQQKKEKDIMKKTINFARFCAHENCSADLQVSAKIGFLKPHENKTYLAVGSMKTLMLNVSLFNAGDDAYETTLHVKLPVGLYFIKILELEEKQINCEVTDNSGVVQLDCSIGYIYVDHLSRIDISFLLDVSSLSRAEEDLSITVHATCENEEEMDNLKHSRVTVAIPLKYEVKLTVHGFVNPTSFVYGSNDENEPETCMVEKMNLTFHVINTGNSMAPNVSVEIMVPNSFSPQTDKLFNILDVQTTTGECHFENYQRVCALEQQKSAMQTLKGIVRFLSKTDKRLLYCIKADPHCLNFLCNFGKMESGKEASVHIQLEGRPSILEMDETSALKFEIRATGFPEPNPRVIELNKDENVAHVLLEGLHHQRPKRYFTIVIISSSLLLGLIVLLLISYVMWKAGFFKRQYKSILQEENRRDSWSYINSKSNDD

A short description of assay [8]: calorie-restriction mimetic ROS inhibitors, yeast – validation compound set, pilot screen (AID 2706;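 active = superoxide response below 65% of plate, a cut near 3 SD across the whole screen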;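 also: yeast exposed to compound for one week at 30 degrees C before staining; 100% = mean of all compound wells on the same plate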). The conditions noted are these: S. cerevisiae aging, superoxide DHE fluorescence; at 10 µM, stronger effect = lower value.
The target in assay [9] is Beta-adrenergic receptor kinase 1 (Homo sapiens) (UniProt P25098). The assay is described as follows: GRK2 binders displacing RNA aptamer, biochemical, validation, human GRK2, bead flow cytometry (AID 488806). The conditions noted are these: bead-bound GRK2, FAM-aptamer displacement, at 10 µM, stronger effect = higher value.
Beta-adrenergic receptor kinase 1 (Homo sapiens), sequence (P25098 whole entry, looked up): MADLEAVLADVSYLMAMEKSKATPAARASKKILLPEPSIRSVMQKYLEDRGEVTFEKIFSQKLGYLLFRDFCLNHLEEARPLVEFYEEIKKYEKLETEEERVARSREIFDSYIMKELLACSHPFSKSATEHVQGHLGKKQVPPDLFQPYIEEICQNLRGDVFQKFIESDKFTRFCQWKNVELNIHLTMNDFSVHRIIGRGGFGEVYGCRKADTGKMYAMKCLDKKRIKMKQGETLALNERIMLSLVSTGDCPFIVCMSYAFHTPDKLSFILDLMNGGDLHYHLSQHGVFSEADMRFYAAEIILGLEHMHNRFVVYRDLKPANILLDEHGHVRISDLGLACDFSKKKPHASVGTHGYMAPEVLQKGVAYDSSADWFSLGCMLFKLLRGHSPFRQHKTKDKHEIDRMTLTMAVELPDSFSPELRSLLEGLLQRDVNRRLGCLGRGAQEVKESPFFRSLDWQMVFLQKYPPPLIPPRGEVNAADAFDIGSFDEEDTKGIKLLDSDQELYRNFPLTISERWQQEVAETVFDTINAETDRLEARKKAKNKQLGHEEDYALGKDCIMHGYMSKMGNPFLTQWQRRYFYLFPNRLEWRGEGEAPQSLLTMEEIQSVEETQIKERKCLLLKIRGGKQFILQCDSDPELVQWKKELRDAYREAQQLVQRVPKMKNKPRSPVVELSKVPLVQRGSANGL
For assay [10], the target named is AP-2 complex subunit beta (Homo sapiens) (UniProt P63010). The assay is described as follows: beta-arrestin/AP2 interaction blockers – biochemical, validation set, GST-AP2 beads, flow cytometry, pilot screen (AID 504541;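 active = inhibition above 54%, about 3 SD of non-fluorescent compounds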;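 also: AP2 carries R879A mutation and is captured from E. coli lysate; bead-bound FITC arrestin peptide fluorescence measuring arrestin peptide binding to AP2; 0% = DMSO wells and 100% = excess unlabeled arrestin peptide control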). The conditions noted are these: FITC arrestin peptide, at 10 µM, stronger effect = higher value, AP2 beta2 appendage fragment, R879A mutant.
AP-2 complex subunit beta (Homo sapiens), sequence (P63010 whole entry, looked up, the tested form may be a part, one chain of several): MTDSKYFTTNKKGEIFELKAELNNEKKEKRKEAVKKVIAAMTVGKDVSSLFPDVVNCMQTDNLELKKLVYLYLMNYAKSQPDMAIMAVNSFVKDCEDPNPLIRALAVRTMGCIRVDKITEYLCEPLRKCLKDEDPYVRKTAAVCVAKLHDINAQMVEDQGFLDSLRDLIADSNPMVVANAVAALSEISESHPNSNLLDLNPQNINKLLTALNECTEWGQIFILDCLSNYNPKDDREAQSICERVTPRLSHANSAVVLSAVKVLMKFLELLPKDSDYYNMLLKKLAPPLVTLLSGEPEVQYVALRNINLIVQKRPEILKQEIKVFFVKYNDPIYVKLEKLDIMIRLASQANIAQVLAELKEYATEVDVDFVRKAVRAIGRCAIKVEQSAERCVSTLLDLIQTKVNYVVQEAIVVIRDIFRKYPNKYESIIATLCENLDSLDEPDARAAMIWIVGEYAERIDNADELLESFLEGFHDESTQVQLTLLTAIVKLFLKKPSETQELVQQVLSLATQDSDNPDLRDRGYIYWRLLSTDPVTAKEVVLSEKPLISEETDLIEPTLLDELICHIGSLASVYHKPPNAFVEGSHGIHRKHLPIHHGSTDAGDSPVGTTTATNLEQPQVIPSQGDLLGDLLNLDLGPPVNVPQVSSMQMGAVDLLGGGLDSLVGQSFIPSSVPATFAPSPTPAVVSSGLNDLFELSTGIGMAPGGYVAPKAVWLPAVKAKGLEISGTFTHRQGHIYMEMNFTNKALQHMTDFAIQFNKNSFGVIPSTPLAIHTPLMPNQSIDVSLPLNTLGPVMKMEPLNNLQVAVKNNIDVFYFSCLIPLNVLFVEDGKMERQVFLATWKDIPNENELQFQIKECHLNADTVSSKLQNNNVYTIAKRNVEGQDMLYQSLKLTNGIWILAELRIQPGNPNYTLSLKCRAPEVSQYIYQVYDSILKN
Assay [11] in a line: cytosolic pH regulators acting via V-ATPase – S. cerevisiae, pHLuorin, HTS validation (AID 504600; in the data active = response above about 15%;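 also: plate controls were DMSO for no effect and reference compound for full effect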). The conditions noted are these: V-ATPase proton transport, at 10 µM, stronger effect = higher value.
Assay [12] has as its system anti-desmoglein-3 scFv antibody binding to human DSG3. Nature of the assay: blockers of pathogenic pemphigus antibody–desmoglein-3 binding – biochemical, validation compound set, bead-based, flow cytometry, pilot screen (AID 588368;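 active = binding below the plate cutoff, the plate median minus 3 SD, with a reading above zero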;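 also: signal is the median channel fluorescence of bead-bound GFP antibody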). The note with it: Protein G beads, DSG3-Fc, scFv-GFP binding, at 10 µM, stronger effect = lower value.
The nature of assay [13]: Nile Red efflux blockade in pump-expressing yeast – validation compound set, multiplex, phenotypic, pilot screen (AID 588506;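 active = efflux inhibition above 0.42, the validation set average plus 4 SD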;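 also: Nile Red retained in cells so higher fluorescence means more efflux inhibition; 0 = negative control wells and 1 = enniatin B 25 µM full block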). The conditions noted are these: S. cerevisiae pump-expressing triplex, Nile Red efflux flow cytometry; at 10 µM; stronger effect = higher value; the pumps come from Candida albicans.
Assay [14] deals with ATP-binding cassette sub-family B member 6 (Homo sapiens) (UniProt Q9NP58). The assay is described as follows: blockers of ABCB6-driven porphyrin uptake – K562-ABCB6 cells, flow cytometry, validation set, pilot screen (AID 588550;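 active = inhibition above the screen-wide mean plus 3 SD, about 51%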;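 also: 0% = DMSO wells and 100% = benzethonium chloride 70 µM positive control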). The note with it: K562-ABCB6 porphyrin accumulation, 1 h, at 10 µM, stronger effect = higher value.
ATP-binding cassette sub-family B member 6 (Homo sapiens), sequence (Q9NP58 whole entry, looked up): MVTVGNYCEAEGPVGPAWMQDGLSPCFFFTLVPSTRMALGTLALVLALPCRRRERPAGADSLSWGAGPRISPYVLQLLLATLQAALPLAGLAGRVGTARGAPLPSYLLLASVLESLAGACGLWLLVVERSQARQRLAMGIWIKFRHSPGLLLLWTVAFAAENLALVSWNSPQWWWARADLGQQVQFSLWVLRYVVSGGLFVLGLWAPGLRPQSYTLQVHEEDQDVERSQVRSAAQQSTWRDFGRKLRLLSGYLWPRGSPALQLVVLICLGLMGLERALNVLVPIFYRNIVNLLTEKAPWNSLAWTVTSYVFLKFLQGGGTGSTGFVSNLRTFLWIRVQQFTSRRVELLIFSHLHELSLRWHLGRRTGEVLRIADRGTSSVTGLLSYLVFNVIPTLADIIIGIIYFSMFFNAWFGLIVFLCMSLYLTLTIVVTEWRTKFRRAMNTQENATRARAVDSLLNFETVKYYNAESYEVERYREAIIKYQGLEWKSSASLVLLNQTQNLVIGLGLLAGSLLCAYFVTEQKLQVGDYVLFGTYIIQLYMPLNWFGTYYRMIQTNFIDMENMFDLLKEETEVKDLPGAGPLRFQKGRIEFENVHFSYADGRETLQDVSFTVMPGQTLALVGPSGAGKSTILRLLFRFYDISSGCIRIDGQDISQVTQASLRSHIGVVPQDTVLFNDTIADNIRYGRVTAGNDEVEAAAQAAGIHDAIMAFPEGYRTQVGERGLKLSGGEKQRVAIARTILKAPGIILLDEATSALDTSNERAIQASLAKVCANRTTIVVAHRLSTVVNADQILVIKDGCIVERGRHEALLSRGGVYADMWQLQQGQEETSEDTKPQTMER
Assay [15] can be described thus: AML differentiation inducers, ER-HoxA9 marrow cells – cell-based, GFP/MAC1 double positive, flow cytometry, validation set, primary screen (AID 588685;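 active = differentiation response of at least 50%, scaled between solvent and reference control, from cells with both markers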;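 also: compound exposure lasts four days before antibody staining and flow analysis; 0% = DMSO wells and 100% = 5 µM fulvestrant positive control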). The conditions noted are these: stronger effect = higher value, normalized: vehicle 0, fulvestrant 100.

Inconclusive results are not listed. Active and inactive are the calls of the source.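 The calls were made as follows, unless noted: active = aptamer binding inhibition above 30%, about 3 SD of noise from non-fluorescent compounds; inactive = inhibition at or below 30%.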

Experimental findings from PubChem BioAssay are described below.

The term inhibition denotes the change of the read-out against control, counted positive when it falls. Regarding `CCN(Cc1ccncc1)Cc1nc(Cc2ccccc2Cl)no1`, the percent of DMSO control GFP in assay [1] is 95.8% (inactive). The GFP response vs DMSO is 98.9% (inactive) in assay [2] and 95.4% (inactive) in assay [4]. For the same molecule, the percent response of DMSO control in [3] is 102% (inactive). For the same molecule, the GFP response, % of DMSO in assay [5] was 94.2% (inactive). The molecule also came in with a double positive events in assay [6] of 53.4%. For the same molecule, the vesicle binding response in assay [6] was 164% (inactive). Moreover, the inhibition in assay [7] was -12.4% (inactive); in assay [10], 8.49% (inactive); in [14], 7% (inactive). Further, the superoxide response (% of plate) in assay [8] was 111% (inactive). Further, the aptamer binding inhibition in assay [9] was 2% (inactive). The response in assay [11] was 2.76% (inactive). The binding (% of control) in assay [12] was 101% (inactive). Further, the efflux inhibition (fraction of control) in [13] is 0.25 (inactive). Besides, the differentiation response in [15] was -27.6% (inactive).

Turning to `COc1ccc2oc(=O)c(C(=O)N3CCN(c4ccccc4)CC3)cc2c1`, in assay [1], the percent of DMSO control GFP is 97.8% (inactive). In addition, the GFP response vs DMSO was 93.8% (inactive) in assay [2] and 89.3% (inactive) in assay [4]. Besides, the percent response of DMSO control in [3] is 101% (inactive). Also, the GFP response, % of DMSO in [5] is 90.3% (inactive). Besides, the double positive events in [6] stood at 52.5%. In assay [6], the vesicle binding response is 130% (inactive). Further, the inhibition in assay [7] is 12.8% (inactive); in [10], 10.5% (inactive); in [14], 10% (inactive). Besides, in assay [8], the superoxide response (% of plate) is 110% (inactive). Also, the aptamer binding inhibition in assay [9] is 2% (inactive). The response in assay [11] is -1.57% (inactive). In assay [12], the binding (% of control) is 101% (inactive). The efflux inhibition (fraction of control) in assay [13] was -0.54 (inactive). For the same molecule, the differentiation response in [15] was 25.6% (inactive).

As for `Cc1ncc([N+](=O)[O-])n1CC(O)CCl` (stereo not given), the percent of DMSO control GFP in assay [1] is 101% (inactive). Also, the GFP response vs DMSO in assay [2] was 103% (inactive); in [4], 104% (inactive). In addition, the percent response of DMSO control in assay [3] was 102% (inactive). Also, in assay [5], the GFP response, % of DMSO was 100% (inactive). The double positive events in assay [6] amounted to 59.5%. Also, the vesicle binding response in assay [6] was 193% (inactive). For the same molecule, the figures for the inhibition in assay [7], in assay [10] and in assay [14] were 7.22% (inactive), 24.7% (inactive) and 8% (inactive), respectively. In [8], the superoxide response (% of plate) is 101% (inactive). Moreover, the aptamer binding inhibition in assay [9] was 4% (inactive). For the same molecule, the response in assay [11] is -1.86% (inactive). Further, the binding (% of control) in assay [12] was 105% (inactive). Also, the efflux inhibition (fraction of control) in assay [13] is -0.09 (inactive). Besides, the differentiation response in assay [15] was -0.2% (inactive).

For `Cc1nc(C)c(C)nc1C`, the percent of DMSO control GFP in assay [1] was 101% (inactive). For the same molecule, the GFP response vs DMSO is 101% (inactive) in [2] and 100% (inactive) in assay [4]. Moreover, in assay [3], the percent response of DMSO control was 102% (inactive). Also, the GFP response, % of DMSO in assay [5] was 103% (inactive). For the same molecule, the double positive events in assay [6] is 64.7%. Further, in assay [6], the vesicle binding response is 132% (inactive). Further, the inhibition in assay [7] is 12.8% (inactive); in assay [10] it was 31.6% (inactive); in assay [14] it was 8% (inactive). In assay [8], the superoxide response (% of plate) is 104% (inactive). Also, the aptamer binding inhibition in assay [9] was -3% (inactive). For the same molecule, the response in [11] is -7.78% (inactive). Moreover, the binding (% of control) in assay [12] is 103% (inactive). The efflux inhibition (fraction of control) in assay [13] was 0.25 (inactive). For the same molecule, the differentiation response in assay [15] was 3.03% (inactive).

As to `COc1ccc2c(c1)C(=O)CC(c1ccccc1F)O2` (stereo not given), the percent of DMSO control GFP in [1] is 95.8% (inactive). The GFP response vs DMSO in assay [2] is 103% (inactive); in assay [4], 92.3% (inactive). Further, in [3], the percent response of DMSO control is 93.9% (inactive). For the same molecule, in assay [5], the GFP response, % of DMSO was 87% (inactive). Moreover, the double positive events in [6] amounted to 62%. For the same molecule, the vesicle binding response in assay [6] was 135% (inactive). Moreover, the results for the inhibition in assay [7], in [10] and in assay [14] were 10% (inactive), 21.8% (inactive) and -46% (inactive), respectively. In assay [8], the superoxide response (% of plate) is 97% (inactive). Further, the aptamer binding inhibition in assay [9] was 0% (inactive). Also, the response in assay [11] is -0.49% (inactive). Further, the binding (% of control) in [12] was 94.1% (inactive). Moreover, the efflux inhibition (fraction of control) in assay [13] is 0.44 (active). Further, in assay [15], the differentiation response was -11.5% (inactive).
